# This is part of a sample that, as a whole, favours compounds with a hit. Of some 83,000 tested, about 20% had one in any assay.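 The test compound was applied at a single concentration to cells in 96-well plates for 48 hours, and percent growth was recorded.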 Activity calls are given as the source filed them.
# System: PC-3 prostate
# Test: NCI-60 one-dose screen, 48 h (100 = growth as untreated, 0 = no growth, -100 = all killed)
# Settings: 10 µM unless noted
# Protocol: Growth inhibition of the PC-3 human tumor cell line is measured as a screen for anti-cancer activity. Cells are grown in 96 well plates and exposed to the test compound for 48 hours. Compounds are tested at a single concentration, which is 10^-5 M for most compounds. The reported endpoint is percent growth (GI% or GIPRCNT), where numbers from 0 - 100% represent growth inhibition, and numbers from -100% - 0 represent cell death. For example, a value of 40 represents 60% growth inhibition. A value of 0 means no net growth occurred over the course of the experiment. A value of -40 indicates 40% of cells at the beginning of the experiment died by the end of the experiment. A value of -100 means all cells are dead at the end of the experiment.
# NCI-60 Human Tumor Cell Lines Screen was performed using the standard one-dose NCI protocol, which is described in more detail at https://dtp.cancer.gov/discovery_development/nci-60/default.htm.
# Compounds with GIPRCNT values below 10 were considered active. Activity score was based on GIPRCNT using the following formula: […]
# Score is 0 for GIPRCNT values of 100 or above, 50 for GIPRCNT values of 0, and 100 for GIPRCNT values of -100.
row,Structure (SMILES),growth
1,CCN(CC)CCOc1nc2c3ccc(Cl)cc3nn2c2ccccc12,34.1% (inactive)
2,CCSC1=CC(=O)c2ccccc2C1=O,73% (inactive)
3,CCOC(=O)C1=C(C)N=C2SC=C(c3ccccc3)N2[C@H]1c1cn[nH]c1-c1ccc(Cl)cc1,34.7% (inactive)
4,Cc1ccc(/C=C(\C#N)C(=O)Nc2ncc(Cc3cc(Cl)ccc3Cl)s2)o1,38.8% (inactive)
5,CCCCCCCC/C=C\CCCCCCCCOc1ccccc1CC(=O)NCC[N+]1(C)CCCCC1,3.49% (active)
6,N=c1c2c(=N)n3c(nc2nc2n1-c1ccccc1Sc1ccccc1-2)sc1cc(Cl)ccc13,19.4% (inactive)
7,CC(O)c1ncc(/C=C2\SC(=S)N(Cc3ccccc3)C2=O)s1 (stereo not given),97.3% (inactive)
8,CCOC(=O)c1c2c(n3ccccc13)C(=O)c1ncccc1C2=O,19.9% (inactive)
9,COC(=O)c1c2c(c(C)[n+]([O-])c1C)C(=O)C=CC2=O,3.6% (active)
10,O=C1/C(=C/c2ccc(C(F)(F)F)cc2)COc2ccc(O)c(O)c21,-36.1% (active)
11,COc1cc2nc(Nc3cccc(F)c3)nc(Nc3cc(C)[nH]n3)c2cc1OC,-81% [20 µM] (active)
12,COc1ccc(-c2oc(=O)ccc2-c2cc(OC)c(OC)c(OC)c2)cc1O,38.1% (inactive)
13,CC(=O)c1c(Nc2ccc(F)c(F)c2F)[nH]c2c(F)cc(F)cc2c1=O,4.75% (active)
14,O=C(Cn1nnc2ccccc21)N/N=C/c1ccccc1F,96% (inactive)
15,C=C1C(=O)O[C@H]2[C@H]1CC/C(COC(=O)/C=C\C(=O)NCc1ccc(Cn3c(=O)sn(-c4ccccc4)c3=O)cc1)=C\CC[C@@]1(C)O[C@@H]21,83.5% (inactive)
16,CN1C(=O)/C(=C/c2ccc(C(=O)Nc3ncc(Cc4ccc(F)cc4)s3)cc2)SC1=S,52.4% (inactive)
17,COc1ccc(-c2cc(-c3ccc(OC)cc3)nc(NCCCNc3ccnc4cc(Cl)ccc34)n2)cc1,61.5% (inactive)
18,c1ccc(CNc2ccc3nc(CCC4CCCCC4)[nH]c3c2)cc1,62.5% (inactive)
19,COC(=O)c1c2c(n3ccc(C)cc13)C(=O)c1ccccc1C2=O,48.9% (inactive)
20,O=C(CCCCCCN1CC(=O)N2[C@@H](c3ccc(Cl)cc3)c3[nH]c4ccccc4c3C[C@H]2C1=O)NO,43.5% (inactive)

row,Structure (SMILES),growth
1,COc1ccc(C2=Nc3c/c(=C\c4c(O)[nH]c5cc(Cl)ccc45)ccc3=N2)cc1,43.3% (inactive)
2,C=C1C(=O)O[C@H]2[C@H]1CC/C(COC(=O)c1cc3cc(F)ccc3[nH]1)=C\CC[C@@]1(C)O[C@@H]21,-75.2% (active)
3,CC1(C)CC[C@]2(C(=O)N3CCOCC3)CC[C@]3(C)C(=CC[C@@H]4[C@@]5(C)C/C(=C/c6ccncc6)C(=O)C(C)(C)[C@@H]5CC[C@]43C)[C@@H]2C1,10.9% (inactive)
4,OC(c1ccccc1)(c1ccccc1)c1ccccc1-c1ccccc1,86% (inactive)
5,Cc1cc(C(=O)Nc2cc(Nc3ncccc3-c3ncnc4nc[nH]c34)ccc2F)cc(C(F)(F)F)c1,72.2% (inactive)
6,NNC(=S)N/N=C/c1ccccn1,32.9% (inactive)
7,O=C(CCC(=O)c1nc2ncccc2[nH]1)NN1C(=O)CSC1c1ccc(Cl)cc1 (stereo not given),94.3% (inactive)
8,O=C(c1ccc(F)c(Cl)c1)N1c2ccccc2Sc2ccccc21,40.3% (inactive)
9,O=C(OC[C@@H]1CO1)c1cccc2c(=O)c3ccccc3[nH]c12,-21.1% (active)
10,O=C1NC(=O)c2c1c1c3ccccc3[nH]c1c1oc3ccc(F)cc3c21,45% (inactive)
11,Clc1nccc2c(-c3csc(-c4c[nH]c5ccccc45)n3)c[nH]c12,40.1% (inactive)
12,FC(F)(F)c1[nH]ncc1-c1nc2c(N3CCCCC3)cc3[nH]ncc3c2c2c1CCCC2,0.448% (active)
13,Cc1ccc(/C=C2\CN(C(=O)C(Cl)Cl)C/C(=C\c3ccc(C)cc3)C2=O)cc1,-49.3% (active)
14,Cn1c(=O)c2c(nc(NC3=NS(=O)(=O)c4ccccc43)n2Cc2ccccc2)n(C)c1=O,95.4% (inactive)
15,CCC(CC)(N(CC(=O)O)CC(=O)O)C(CC)(CC)N(CC(=O)O)CC(=O)O,85.1% (inactive)
16,COc1cc(N2C(=O)[C@H](c3ccccc3)C2c2ccc(SC)cc2)cc(OC)c1OC (stereo not given in full),17.7% (inactive)
17,CCN(CC)CCCC(C)Nc1ccc2cc(OC)ccc2n1 (stereo not given),95.4% (inactive)
18,COc1ccc(NC(=O)c2ccc(C(=O)Nc3ccc(OC)cc3OC)cc2)c(OC)c1,75.9% (inactive)
19,COc1ccc(/C(C)=C(\c2ccc(OCCN3CCCCCC3)cc2)c2ccc(OC(=O)c3ccccc3)cc2)cc1,39.6% (inactive)
20,C=CC(C)(O)CC/C=C(\CO)C(=O)OC1C(C)OC(O[C@](C)(C=C)CC/C=C(\CO)C(=O)O[C@H]2C[C@@]3(C(=O)OC4OC(CO)C(O)C(O)C4OC4OC(C)C(OC5OC(CO)C(O)C5O)C(OC5OC(CO)C(O)C(O)C5O)C4O)C(CC2(C)C)C2=CCC4[C@@]5(C)CC[C@H](OC6OC(COC7OC(C)C(O)C(O)C7OC7OCC(O)C(O)C7O)C(O)C(O)C6NC(C)=O)C(C)(C)C5CC[C@@]4(C)[C@]2(C)C[C@H]3O)C(O)C1O (stereo not given in full),-68.9% (active)
